From PubChem BioAssay AID463173 (ICCB-Longwood Screening Facility, Harvard Medical School, 2010)
Hit rate of the full screen: of about 52,000 compounds, about 4,300 (8.3%) were called active. This is one part of a sample in which actives are shown more often than they occur. Unmarked numbers belong to inactive results. Cut-off read from the data, not from the text of the source: active = survival mostly below about 52% (no sharp cut-off); inactive = mostly above about 56%.

system: DeltatarO mutant; assay: S. aureus survival, RN4220 and DeltatarO strains – OD600, teichoic acid synthesis inhibitors, primary screen (AID 463173); conditions: S. aureus RN4220 wild type/DeltatarO growth, OD600, 18 h, hits give low values, screened at 18.75 µg/mL (by protocol)

Point of comparison: `COc1ccc2cc3cc(C(=O)Nc4ccccc4C)oc3nc2c1`, survival 116%. Against it:
- CCc1nc2ccc(C(=O)NCCc3ccc(SC)cc3)cc2nc1CC — lower, 76%
- CCC(C(=O)NC1CCCC1)N(C(=O)Cn1nnc(-c2ccc(C)cc2)n1)c1ccc2c(c1)OCCO2 (stereo unspecified) — lower, 90%
- COc1ccc(-c2nnn(CC(=O)N(CC(=O)NCc3ccccc3)c3ccc4c(c3)OCCO4)n2)cc1OC — lower, 69%
- O=C(CN(C(=O)Cn1nnc(-c2ccc(F)cc2)n1)c1ccccc1C(F)(F)F)NCc1ccco1 — lower, 98%
- CCC(C(=O)NC1CCCC1)N(C(=O)Cn1nnc(-c2cccs2)n1)c1cnc2ccccc2c1 (stereo unspecified) — lower, 92%
- O=C(Oc1c(Cl)cc(Cl)c2cccnc12)N1CCCCCC1 — lower, 112%
- COC(=O)c1cc2sccc2n1CC(=O)Nc1ccc(OC)c(OC)c1 — lower, 86%
- Cc1cccc(OCC(=O)Nc2ccccc2OCc2cc(=O)n3cc(C)ccc3n2)c1 — lower, 94%
- COc1ccc(OC(=O)CSc2nnc(-c3ccc(F)cc3)o2)cc1 — lower, 109%
- FC(F)(F)c1cccc(C(c2nnnn2Cc2ccccc2)N(Cc2ccco2)CC2CCCO2)c1 (stereo unspecified) — lower, 105%
- COc1cccc(C(=O)Nc2c3c(nn2-c2ccc(C)cc2C)CS(=O)(=O)C3)c1OC — the same, 116%
- Fc1ccc(C(c2nnc(-c3ccccc3)o2)N2CCN(c3ccccc3)CC2)c(Cl)c1 (stereo unspecified) — lower, 84%
- COc1ccccc1N1CCN(C(c2ccc(Cl)cc2)c2nnc(-c3cccc(F)c3)o2)CC1 (stereo unspecified) — lower, 62%
- Cc1cccc(N2CCN(C(c3ccccc3)c3nnc(-c4ccccc4F)o3)CC2)c1C (stereo unspecified) — lower, 58%
- Cc1cccc(N2CCN(C(c3ccccc3)c3nnc(-c4ccccc4Cl)o3)CC2)c1C (stereo unspecified) — lower, 51%
- Cc1ccc(C)c(N2CCN(C(c3ccccc3)c3nnc(-c4ccccc4F)o3)CC2)c1 (stereo unspecified) — lower, 61%
- Cc1ccc(Cl)cc1N1CCN(C(c2ccc(F)cc2)c2nnc(-c3ccccc3)o2)CC1 (stereo unspecified) — lower, 55%
- COc1ccc(N2CCN(C(c3ccccc3)c3nnc(-c4ccccc4Cl)o3)CC2)cc1 (stereo unspecified) — lower, 49%
- Fc1ccc(C(c2nnc(-c3ccccc3)o2)N2CCN(c3cccc(Cl)c3)CC2)cc1 (stereo unspecified) — lower, 91%

With `CCC(C(=O)NCCC(C)C)N(C(=O)Cn1nnc(-c2ccc(C)cc2)n1)c1cccc(O)c1` (stereo unspecified) the survival was 37% (active).
With `Cc1ccc(-c2nnn(CC(=O)N(CC(=O)NCCC(C)C)c3ccc(F)cc3)n2)cc1` the survival was 41% (active).
`Cc1ccc(C)c(N2CCN(C(c3ccccc3)c3nnc(-c4ccccc4)o3)CC2)c1` (stereo unspecified) was tested, and the survival was -5% (active).
For `Cc1cccc(N2CCN(C(c3ccc(F)cc3)c3nnc(-c4ccccc4)o3)CC2)c1C` (stereo unspecified), the survival was 39% (active).
In the case of `Cc1ccc(C)c(N2CCN(C(c3ccc(F)cc3)c3nnc(-c4ccccc4)o3)CC2)c1` (stereo unspecified), the survival is reported as 16% (active).
In the case of `COc1ccccc1N1CCN(C(c2ccccc2)c2nnc(-c3ccccc3Cl)o2)CC1` (stereo unspecified), the survival is reported as 32% (active).
